An excerpt weighted towards active compounds, which were near 19% of everything screened.
IL1B secr inh: qHTS for Inhibitors of Inflammasome Signaling: IL-1-beta AlphaLISA Primary Screen; 4.7% of 360,000 active; activity change, % at 57.5 µM; THP-1 LPS/ATP IL-1B secretion, AlphaLISA, 16 h; hits give low values; in the data active = activity change below about -50%; inconclusive = mostly about -30% to -49%; also: % is scaled to controls: 0 for no effect and ±100 for the full control effect
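Secreted IL-1B measured by AlphaLISA bead assay after 16 h compound exposure of THP-1 cells; compounds (final up to 57.5 uM) added 1 h before LPS (250 ng/mL) and ATP (1.25 mM) stimulation; lower signal means less secretion.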
TDP1 cell noCPT: qHTS for Inhibitors of human tyrosyl-DNA phosphodiesterase 1 (TDP1): qHTS in cells in absence of CPT; Potency, µM (highest dose often 46.2 µM), inactives show at the top dose activity change, negative = growth inhibition, actives largely listed as inhibitors; 15% of 420,000 active; AID 686978, 2013; DT40 Tdp1-/- hTDP1 cells, no CPT, ATP luminescence, 48 h; also: potency is read from the fitted curve at half-maximal effect; % is scaled to controls: 0 for no effect and ±100 for the full control effect; nearly all actives have a fitted effect of over 55% in size
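Stably hTDP1-transfected Tdp1-null chicken DT40 cells were treated with library compounds minus camptothecin and grown for at least 48 hr at 37 °C, after which cellular ATP was quantified by luminescence.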
BCR signal inh: qHTS Assay to Find Inhibitors of Chronic Active B-Cell Receptor Signaling; ABC-DLBCL IkBa-CBG/CBR reporter, luminescence ratio, 4 h; Potency, µM (top dose mostly 46.1 µM), for inactives: at the highest dose activity change, negative = inhibition, hits mostly inhibitors; 0.05% of 340,000 active; AID 493014, 2011; active = well fitted inhibition curve with a large enough effect in the signal ratio, with a control signal flat, not every such curve was filed as active; inconclusive = small, poorly fitted or top-dose-only effect, or effect the other way, or a change in a side signal; the % refers to the signal ratio;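 also: potency is read from the fitted curve at half-maximal effect; plate controls were basal doxycycline-induced cells for no effect and cells given 10 µM MG132 for full effect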
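Cell line TMD8 (human ABC DLBCL), stably expressing tet-inducible CBG68-IkBa fusion and CBR; IMDM/0.5% FBS; cpd up to 46 uM; dox induction, 4 h, 37C/5% CO2; dual luminescence; green/red ratio; MG132 control.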
MCF10A rerep: A quantitative high throughput screen for small molecules that induce DNA re-replication in MCF 10a normal breast cells. 2.9% of 350,000 active. MCF 10A DNA re-replication, Hoechst nuclear intensity, 48 h. Potency, µM (series often up to 46.1 µM), without a hit: top-dose activity, positive = re-replication, usual class: activators; also: potency is read from the fitted curve at half-maximal effect; % of control where 0% means no effect; nearly all actives have a fitted effect of over 50% in size
DT40 TDP1 CPT: qHTS for Inhibitors of human tyrosyl-DNA phosphodiesterase 1 (TDP1): qHTS in cells in presence of CPT. chicken DT40 Tdp1-/-;hTDP1 cells + 20 nM CPT, ATP luminescence, 48 h. Potency, µM (series often up to 46.2 µM), for inactives: top-dose activity change, negative = growth inhibition, hits mostly inhibitors. 12% of 420,000 active. AID 686979, 2013; also: potency is read from the fitted curve at half-maximal effect; % is scaled to controls: 0 for no effect and ±100 for the full control effect; nearly all actives have a fitted effect of over 55% in size
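Chicken DT40 Tdp1-/- cells stably complemented with human TDP1 were seeded at 400 cells/well in medium containing 20 nM camptothecin, exposed to pin-transferred compounds, and grown at 37 °C for at least 48 hr. Viability was read as ATP luminescence.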
SW480 rerep: A quantitative high throughput screen for small molecules that induce DNA re-replication in SW480 colon adenocarcinoma cells. SW480 DNA re-replication, Hoechst DNA content imaging, 48 h. Potency, µM (titrated, usually from 46.1 µM), for inactives: at the highest dose re-replication activation, hits mostly activators. 1.8% of 340,000 active; also: potency is read from the fitted curve at half-maximal effect; % of control where 0% means no effect; nearly all actives have a fitted effect of over 55% in size
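First, 250 cells per well were seeded. Next, compound or vehicle (23 nL) was pinned in, plates sat 48 hr at 37 C. Finally Hoechst was added for 40 min before fluorescence scanning.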
* marks the source's active call; other numbers are inactive results; ? = inconclusive; · = no result shown; ! = not confirmed by another sample; [ ] = dose if it differs, or a comment. Unless noted, calls follow the shape of the dose curve; as a rule, active = well fitted curve in the direction sought with a large enough effect; inconclusive = small, poorly fitted or top-dose-only effect, or another doubt; inactive = no such curve, though single readings can be large; an effect the other way counts as inactive or inconclusive.

SMILES | IL1B secr inh | TDP1 cell noCPT | BCR signal inh | MCF10A rerep | DT40 TDP1 CPT | SW480 rerep
Cc1cccc(N2CCN(C(=O)CCNS(=O)(=O)c3cccs3)CC2C)c1 (centres undefined) | 22 | 21µM* | -11% | 5% | ? | 0%
CCN1C(=O)[C@@H]2[C@@H](c3ccc(-c4ccc(C(C)=O)cc4)c(OC)c3)N3CCC[C@@]3(C(=O)OC)[C@@H]2C1=O | -14 | ? | -18% | 9% | ? | -5%
O=C(Nc1cccc(F)c1)N1CC=C(n2c(=O)[nH]c3ccccc32)CC1 | -59* | ? | 3% | 0% | ? | -7%
COc1ccc(NC(=O)CSC2=Nc3ccccc3C3=NC(CCC(=O)NCCc4ccccc4)C(=O)N23)c(OC)c1 (centres undefined) | · | 8.2µM* | 8% | · | 23µM* | ·
O=S(=O)(NCCc1csc2nc(-c3ccccc3)nn12)c1cccs1 | · | 16µM* | ? | · | ? | ·
O=C(NCC(=O)N(c1ccc(F)cc1)C(C(=O)NC1CCCCC1)c1ccncc1)c1ccco1 (centres undefined) | 0 | -14% | 0% | -10% | -21% | 2%
CCN(CC(=O)NCc1cccs1)C(=O)/C=C/c1cccc(Cl)c1Cl | -2 | -16% | -8% | 3% | 0% | 1%
O=C(C[C@@H]1C/C=C\C[C@H](NC(=O)OCC2c3ccccc3-c3ccccc32)C(=O)OC[C@H]2CCCN2C1=O)N[C@@H](CO)Cc1ccccc1 | -26 | 4.6µM* | ? | 3% | 4.6µM* | -9%[9.22 µM]
O=C(NCC(c1cccs1)S(=O)(=O)c1cccs1)c1ccc(F)c(F)c1 (centres undefined) | · | ? | 6% | · | ? | ·
CC(C)(C)Nc1nc(SCC(=O)Nc2ccccc2)nc(N2CCOCC2)n1 | -90* | 23µM* | 6% | ? | ? | -4%
Cc1cccc2cc(C#N)c(NCCNS(=O)(=O)c3ccccc3)nc12 | 30 | 0% | -4% | 21µM* | 1% | ?
CCCn1nc(C(=O)NNC(=O)CSC(C)C(=O)Nc2cc(C)on2)c2ccccc2c1=O (centres undefined) | -4 | -22% | -3% | 1% | -6% | -3%
CCCCCOc1ccc(CN2CCOCC2)cc1Cl | -22 | -19% | ? | 17% | -25% | 0%
O=C(NCc1ccccn1)Nc1cccc(Cl)c1 | -6 | 0% | 6% | -1% | -9% | 1%
CCCCCn1c(C(Cc2ccccc2)NC(=O)COC)nc2ccccc21 (centres undefined) | 8 | 26µM* | 6% | -7% | 18µM* | 2%
COc1ccc2cc(C3CC=C(CO)CN3S(=O)(=O)c3ccccc3[N+](=O)[O-])n(C(=O)OC(C)(C)C)c2c1 (centres undefined) | -17 | 21µM* | · | · | 23µM* | ·
Cc1cccc(Cn2c(=O)c3c(nc4n3CCN4Cc3ccco3)n(C)c2=O)c1 | -25 | 21µM* | 5% | 4% | 21µM* | -12%
CN1CCN(C(=O)C2=C[C@H](c3ccccc3)C[C@H](OCc3ccc(CO)cc3)O2)CC1 | -10 | 7% | 4% | -2% | 0% | -43%
Cc1nn(CC(=O)NCCCN2CCN(Cc3ccccc3)CC2)c(=O)c2cc(-c3ccccc3)nn12 | 5 | 21µM* | 2% | -5% | ? | -11%
FC(F)Sc1ccc(N=C2NN=C(c3ccc4c(c3)OCCO4)CS2)cc1 | -2 | 21µM* | -2% | ? | 18µM* | 12µM*
CCOC(=O)c1ccc(NC(=O)CCc2nc(-c3ccc(C)cc3)no2)cc1 | -69* | 21µM* | ? | 15µM* | ? | 9%
CCOC(=O)C1=C(O)/C(=C/c2ccc(CNC(=O)C(=O)Nc3ccc(C)cc3)o2)N=C1C | 1 | 6.5µM* | 15% | -3% | ? | -3%
CN(CC(=O)Nc1ccccc1Br)C(=O)c1ccccc1-c1nc2ccccc2s1 | ? | -11% | ? | 22% | -21% | 0%
CC1Oc2ccccc2N(CC(=O)N2CCCCCC2)C1=O (centres undefined) | -1 | -8% | -4% | 4% | -29% | -5%
Cc1ccc(NC(=O)C(=O)NCC2(c3ccccc3)CCCC2)cc1C | · | -17% | · | · | ? | ·
SMILES | IL1B secr inh | TDP1 cell noCPT | BCR signal inh | MCF10A rerep | DT40 TDP1 CPT | SW480 rerep
CC[N+]1(C)C2CCC1CC(OC(=O)[C@H]1CCC(C(=O)OC3CC4CCC(C3)[N+]4(C)CC)(c3ccccc3)c3ccccc31)C2 (some centres undefined) | · | -14% | · | · | -7% | ·
CC(C)CNC(=O)c1cn(C2CCN(Cc3nc4ccccc4s3)CC2)nn1 | · | -14% | · | · | 3% | ·
IC(I)I | · | ? | · | -1% | 10% | -3%
C#CCOc1nc(C)cc(C)c1S(=O)(=O)c1ccccc1C | -56* | -2% | -3% | 6% | 4% | 4%
CCOCN(C(=O)Cn1c(COC)nc2ccccc21)c1c(C)cccc1CC | -5 | ? | -17% | 0% | ? | -12%
CC1CCN(S(=O)(=O)c2ccc3nc(Nc4ccc(C#N)cc4)ccc3c2)CC1 | · | 21µM* | · | · | ? | ·
Cc1ccc2occ(/C=C/C(=O)c3ccccc3O)c(=O)c2c1 | -1 | ? | ? | 30% | 18µM* | -2%
O=C(Nc1ccc(C(=O)O)cc1)Nc1cccc2ccccc12 | 15 | 3% | ? | 3% | 1% | -3%
Cc1cccn2c(=O)c3cc(C#N)c(=NC(=O)c4ccccc4)n(Cc4ccco4)c3nc12 | -76*! | 18µM* | · | 2.3µM* | 18µM* | 7.3µM*
CC1CCCCN1CCNC(=O)c1cc2c(=O)n(C)c3ccccc3c2n1C (centres undefined) | -55* | ? | ? | ? | ? | -1%
Cc1cc(C(=O)NNC(=O)[C@H](C)NC(=O)c2ccc(Br)cc2)c(C)o1 | 0 | 2% | 0% | 24% | -16% | -2%
O=C(COC(=O)c1ccc(Cl)nc1)NCCc1ccc(F)cc1 | -8 | 3% | 2% | -5% | 8% | -7%
COc1cc(C=C2C(=O)OC(c3ccccc3)OC2=O)cc(Br)c1O (centres undefined) | 13 | 23µM* | -4% | -3% | ? | -10%
Cc1cccc(Nc2nc(N3CCOCC3)nc(N3CCOCC3)n2)c1 | -76* | ? | ? | 5% | 9.2µM* | 28%
